From PubChem BioAssay AID1259313 (Sanford-Burnham Center for Chemical Genomics, 2017)
Screen size: about 340,000 compounds; about 8,500 (2.5%) were called active.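 Rule for the calls: active = melting temperature shift of at least 10% of the positive control shift, at one fixed dose; inactive = the rest.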 What follows is part of a selection rich in actives, with near analogues and random picks from the rest.

test system: Glutamate receptor ionotropic, NMDA 3A (GRIN3A) ligand-binding domain; assay: NR3A LBD thermal stabilization by compounds – biophysical, differential scanning fluorimetry, uHTS, primary screen (AID 1259313); conditions: at 25 µM, hits give high values, 0% = protein alone, 100% = glycine-bound protein

| SMILES | Tm shift relative to glycine control |
| --- | --- |
| Cc1cccc(NC(=O)Cn2c(=O)n(Cc3ccccc3)c(=O)c3c(C)c(C)sc32)c1 | 8.62% (inactive) |
| Cc1c(C(=O)Nc2cccc(Cl)c2)cn2c(nc3ccccc32)c1C#N | 24.6% (active) |
| O=C(Nc1ccc(Cl)cc1)Nc1nnc(/C=C/c2ccccc2)s1 | 10.2% (active) |
| COc1cc(/C=N/NC(=O)CCc2n[nH]c(=O)[nH]c2=O)ccc1O | 0.39% (inactive) |
| Cc1csc2nc(O)c(C(=O)NCCN3CCOCC3)c(=O)n12 | 1.24% (inactive) |
| O=C(Nc1ccc(NC(=O)c2ccco2)c(Cl)c1)c1cccc([N+](=O)[O-])c1 | 24.7% (active) |
| CCOc1ccc2nc(C(=O)N3CCCC(C)C3)sc2c1 (stereo not given) | 3.03% (inactive) |
| CCOc1cnc(-c2c(-c3ccccc3Cl)noc2C)o1 | -1.94% (inactive) |
| CCC(C(=O)OCC(=O)Nc1c(Cl)cc(Cl)cc1Cl)c1ccccc1 (stereo not given) | -8.02% (inactive) |
| Cc1nc2cc(NC(=O)Nc3cccc(F)c3)ccc2n1C | -0.72% (inactive) |
| CC(C)NC(=O)c1ccccc1S(=O)c1ccccc1C#N (stereo not given) | -0.24% (inactive) |
| Cc1ccc(C(=O)OCC(=O)Nc2ccc(Cl)cn2)cc1S(=O)(=O)N1CCOCC1 | 3.32% (inactive) |
| O=C(NCCS(=O)(=O)N1CCN(c2ccccc2)CC1)c1ccco1 | 2.13% (inactive) |
| CN(C)CCCn1c(N)c(C#N)c2nc(C#N)c(C#N)nc21 | -3.53% (inactive) |
| CCN1C(=O)[C@@H]2[C@@H](c3ccc(-c4cccc(Cl)c4)cc3)N3CCC[C@@]3(C(=O)OC)[C@@H]2C1=O | -0.81% (inactive) |
| COc1ccc(CNC(=O)C2CCN(S(=O)(=O)c3ccc(SC)cc3)CC2)cc1 | 1% (inactive) |
| Cc1ccc(NC(=O)c2cnc(SCC(=O)NCC3CCCO3)n(C)c2=O)cc1 (stereo not given) | -0.94% (inactive) |
| COC(=O)COc1ccc2c(=O)c(Oc3ccccc3Br)coc2c1 | 17.5% (active) |
| Cc1ccc2c(=O)cc(C(=O)NCCc3ccc(S(N)(=O)=O)cc3)oc2c1C | 10.6% (active) |
| COc1ccc(Br)cc1/C=N/Nc1ccc(Cl)c(C(=O)O)c1 | -7.4% (inactive) |
| COC(=O)c1cc(S(=O)(=O)N2CCN(c3cc(C)ccc3C)CC2)c[nH]1 | -17% (inactive) |
| O=C(Nc1ccc(C(=O)O)cc1)/C(=C/c1ccc([N+](=O)[O-])cc1)NC(=O)c1ccccc1 | 0.77% (inactive) |
| NC(=O)COc1ccc(C23CC4CC(CC(C4)C2)C3)cc1 | 1.05% (inactive) |
| CC(C)Cn1cnc2c(SCc3ccc(Cl)cc3)nc(N)nc21 | -6.54% (inactive) |

| SMILES | Tm shift relative to glycine control |
| --- | --- |
| C=CCNC(=O)COC(=O)c1ccccc1C(=O)N(C)C1CCCCC1 | -0.25% (inactive) |
| O=S(=O)(Nc1ccc(-n2cnnn2)cc1)c1ccc(Cl)cc1 | 0.42% (inactive) |
| Cc1cccc(NC(=S)N2CCC(C(=O)c3ccc(F)cc3)CC2)c1 | -1.17% (inactive) |
| CC(=O)N1CCN(C(=O)c2cc(-c3ccc(C)o3)nc3ccccc23)CC1 | 40% (active) |
| Nc1cc(=O)nc(SCc2ccccc2)n1Cc1ccco1 | 10.8% (active) |
| CC1CCCN(C(=O)c2cc(-c3ccco3)nc3ccccc23)C1 (stereo not given) | 1.06% (inactive) |
| CC(=O)c1ccc(N2CCN(S(=O)(=O)c3ccc4c(c3)CC(=O)N4C)CC2)cc1 | 4.97% (inactive) |
| COc1ccc(N2C(=O)C3C(C2=O)C(C(=O)c2ccccc2)N2CCCC32)cc1 (stereo not given) | -1.47% (inactive) |
| CCCCC1(C(=O)OCC)NC(c2ccc(O)cc2)C2C(=O)N(c3ccccc3)C(=O)C21 (stereo not given) | -1.17% (inactive) |
| O=C(c1cnn(-c2ccc(Cl)cc2)c1)c1ccccc1O | -2.84% (inactive) |
| N#Cc1cccc(CSc2nnc(CCCO)n2-c2ccccc2)c1 | -2.26% (inactive) |
| O=C1c2ccccc2C(=O)C1C(=O)C1CC1 | 1.97% (inactive) |
| NC(=O)Nc1ccccc1C(=O)NCCc1ccccc1 | -3.04% (inactive) |
| Cc1ccc2[nH]cc(CCNC(=O)C3CCCCC3)c2c1 | 1.08% (inactive) |
| CCCC(C)n1[nH]c(=O)c2c(C)cc(C)nc21 (stereo not given) | -2.91% (inactive) |
| CC(NC(=O)COC(=O)c1cc(=O)[nH]c2ccccc12)c1ccccc1 (stereo not given) | -1% (inactive) |
| Cc1nc2ccc(NC(=S)N3CCC(C)CC3)cc2nc1C | -0.26% (inactive) |
| Cc1ccccc1Nc1nc(N)nc(COC(=O)CCC(=O)c2ccc(F)cc2)n1 | -0.42% (inactive) |
| CC(C(=O)NC1CCCC1)N1CCN(S(=O)(=O)c2ccccc2Cl)CC1 (stereo not given) | 16.8% (active) |
| O=C(NCCc1c[nH]c2ccccc12)c1cccc(Br)c1 | 31.4% (active) |
| C/C(N)=C(/C#N)C(=O)COC(=O)c1cc(-c2cccc(Br)c2)nc2ccccc12 | 30.1% (active) |
| CC1CCN(C(=O)CN(c2ccc(Oc3ccccc3)cc2)S(C)(=O)=O)CC1 | 0.83% (inactive) |
| Cc1ccc2c(c1)N(CC(=O)N(Cc1ccccn1)Cc1ccco1)C(=O)C(C(C)C)O2 (stereo not given) | 0.17% (inactive) |
| Cc1ccc(NC(=S)Nc2ccc(F)cc2)cc1 | -4.68% (inactive) |

| SMILES | Tm shift relative to glycine control |
| --- | --- |
| Cc1nn(Cc2ccc(Cl)cc2)c(Cl)c1/C=N/NC(=O)CNc1ccccc1F | 16.1% (active) |
| Cc1cc(C)cc(NC(=O)c2cccc(NC(=O)C3C4CC5OC(=O)C3C5C4)c2)c1 (stereo not given) | 3.21% (inactive) |
| CCCN(CC1COc2ccccc2O1)C(=S)Nc1ccc(C)cc1 (stereo not given) | -4.99% (inactive) |
| CS(=O)(=O)N(Cc1ccccc1)c1ccc(C(=O)NN=C2CCCCCC2)cc1 | 0.85% (inactive) |
| COCc1c(C(=O)N/N=C/C2CC=CCC2)nnn1-c1nonc1N (stereo not given) | -1.57% (inactive) |
| CCOc1c(Cl)cc(/C=N/O)cc1OC | 10.8% (active) |
| COc1ccccc1N1CCN(S(=O)(=O)CCNC(=O)c2ccc(OC(C)C)cc2)CC1 | 0.83% (inactive) |
| CCOc1[nH]n(-c2ccc(Cl)cc2)c(=O)c1C=Nc1ccc(O)cc1 | 5.05% (inactive) |
| COc1ccc(OC)c(-c2csc(NC(=O)C3=NNC(=O)CC3)n2)c1 | -2.68% (inactive) |
| COC(=O)C1=C(C)N(Cc2ccccc2)C(=NCCCOC(C)C)N[C@H]1c1ccccc1 | -2.6% (inactive) |
| S=C(NCCCc1ccccc1)Nc1ccc(Br)cc1 | 10.2% (active) |
| CC1=C(C)C(=O)OC(C(C)C2CCC3C4CC=C5CC(OC6OC(COC7OC(CO)C(O)C(O)C7O)C(O)C(O)C6O)CC(O)C5(C)C4CCC23C)C1 (stereo not given) | -4.54% (inactive) |
| CN(NS(=O)(=O)c1cccs1)c1ncc(C(F)(F)F)cc1Cl | -0.95% (inactive) |
| COc1ccc(N2CCN(CCCNC(=O)C3CCN(S(=O)(=O)N4CCOCC4)CC3)CC2)cc1 | 1.84% (inactive) |
| Cc1ccc(Sc2cc(C(=O)c3ccccc3C(=O)O)ccc2[N+](=O)[O-])cc1 | 2.48% (inactive) |
| O=C(Nc1ccc2ccccc2c1)Nc1ccc2snnc2c1 | 157% (active) |
| CC(CO)N1CCS(=O)(=O)CC1 (stereo not given) | 0.09% (inactive) |
| CCOC(=O)C1CCN(C(=O)Nc2ccc(Cl)cc2)CC1 | 3.57% (inactive) |
| Cc1ccc(N2C(=O)S/C(=C/c3cn(C)c4ccccc34)C2=O)cc1 | 1.52% (inactive) |
| COc1ccc(C(=O)Nc2sc(C)c(C)c2CN2CCOCC2)cc1 | -2.24% (inactive) |
| O=C(O)c1cc(S(=O)(=O)N(Cc2ccccc2)c2cccc(C(F)(F)F)c2)ccc1Cl | 2.79% (inactive) |
| Cc1ccc(-c2c3c(=O)n(C)c(=O)n(C)c3cn2-c2ccccc2O)cc1 | 22.9% (active) |
| CCC1CCCCN1C(=S)Nc1ccc(S(=O)(=O)Nc2ncccn2)cc1 (stereo not given) | -1.92% (inactive) |
| COC(=O)CSc1ccc2nnc(CCNS(=O)(=O)c3ccc(C)cc3)n2n1 | -0.94% (inactive) |

| SMILES | Tm shift relative to glycine control |
| --- | --- |
| c1ccc(C(=NNc2nc3ccccc3s2)c2ccccn2)cc1 | -7.5% (inactive) |
| CC(C)CN1CCNC(=O)C1CC(=O)N(C)CC1CCOCC1 (stereo not given) | 0.85% (inactive) |
| NC(=O)Cn1cc(/C=N\NS(=O)(=O)c2ccccc2)c2ccccc21 | -34.7% (inactive) |
| CC(C)N(C(=O)CSc1nnc(NC2CC2)s1)c1ccccc1 | -1.56% (inactive) |
| COc1cc(NC(=O)CSC(=S)N2CCCC2)c(OC)cc1Cl | -1.06% (inactive) |
| CCc1cc2c(SCC(=O)Nc3ncc(Cl)c(C)c3Cl)ncnc2s1 | -1.41% (inactive) |
| O=c1oc2ccccc2cc1-c1csc(Nc2ccc(O)cc2)n1 | 12.2% (active) |
| COCc1c(C(=O)N/N=C\c2cccnc2)nnn1-c1nonc1N | -1.82% (inactive) |
| COc1ccc2[nH]cc(CCN3C(=O)c4ccc(C(=O)O)cc4C3=O)c2c1 | -2.98% (inactive) |
| COc1ccc(NC(=O)Nc2ccc3nsnc3c2)cc1 | 33.6% (active) |
| C=CCNC(=S)N1CCc2[nH]c3ccccc3c2C1 | -15.2% (inactive) |
| CCCC(C(=O)OCCN(CC)CC)(c1ccccc1)c1ccccc1 | -1.26% (inactive) |
| CCC(CC)NC(=O)CSc1nnc(-c2c[nH]c3ccccc23)o1 | 1.71% (inactive) |
| Cc1ccc2cc(C#N)c(NCCNC(=S)NCCCN3CCOCC3)nc2c1 | 1.55% (inactive) |
| COc1cc(OC)cc(C(=O)N[C@H](C(=O)NNC(=O)c2ccc(Br)cc2)C(C)C)c1 | 13.6% (active) |
| C/C(N)=C(/C#N)C(=O)COC(=O)CNS(=O)(=O)c1ccc(C)cc1 | -0.65% (inactive) |
| Cc1ccc(CNC(=O)c2cccc3c2C(=O)c2ccc(N4CCC(C)CC4)cc2S3(=O)=O)cc1 | 0.32% (inactive) |
| Cc1nn(Cc2ccc(Cl)cc2)c(Cl)c1/C=N/NC(=O)c1cccnc1 | -6.33% (inactive) |
| CSc1nsc(SCC(=O)Nc2cc(C(=O)O)ccc2C)n1 | 1.25% (inactive) |
| COc1cc(C(=O)CCc2ccc3c(c2)OCO3)cc(OC)c1OC | 0.46% (inactive) |
| O=C(NCCc1c[nH]c2ccccc12)c1cc2ccccc2oc1=O | -6.92% (inactive) |
| COc1ccc(/C=C2/C(=O)N(c3ccccc3)N=C2C)c(OC)c1 | -4.6% (inactive) |
| O=c1ccn(Cc2ccccc2Cl)cc1 | 0.42% (inactive) |
